Screening results deposited in PubChem BioAssay by National Center for Advancing Translational Sciences (NCATS).
The list is not random: actives were taken first. Their share in the collection is about 7.3%.
NPC1 promoter act: activates the NPC1 promoter; 320,000 compounds, 2.4% hits; Potency, µM (titrated, usually from 9.22 µM), for inactives: at the top dose activation, actives largely listed as activators; Huh7 NPC1 promoter luciferase reporter, 24 h; note: % of control where 0% means no effect; nearly all actives have a fitted effect of over 60% in size
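Luminescence from an NPC1 promoter-driven luciferase reporter in stably transfected Huh7 cells was measured after 24 h compound treatment at 37 °C, followed by 10 min ambient incubation with luciferase detection reagent.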
SMN2 splice up: increases expression of the SMN2 splice variant | AID 1458 | HEK293 SMN2-luciferase splicing reporter, luminescence, 30-36 h | 210,000 compounds, 2.8% hits | Potency, µM (highest dose often 46.1 µM), for inactives: at the top dose activity change, positive = activation, hits mostly activators; note: % of control where 0% means no effect; nearly all actives have a fitted effect of over 55% in size
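HEK293 cells carry an SMN2 minigene-luciferase reporter in which exon 7 inclusion puts luciferase in frame. Cells were seeded at 2000 cells/well, attached for 10-12 hours, then exposed to compounds for 30-36 hours at 37C before ONE-Glo luminescence.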
Rab9 prom act: activates the Rab9 promoter. 320,000 compounds, 2.8% hits. AID 485297. Huh7 Rab9 promoter-luciferase reporter, luminescence, 24 h. Potency, µM (series often up to 9.22 µM), inactives show at the highest dose activation, negative = inhibition, usual class: activators; note: % of control where 0% means no effect; nearly all actives have a fitted effect of over 60% in size
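Steps: seed 1500 Huh7 Rab9-luc cells per well, rest 2 h at 37 °C; add compound in DMSO; incubate 24 h; add luciferase reagent, 10 min ambient; read luminescence.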
Luc counter: blocks Kinase-Glo luciferase, a counter-screen artifact. Q27757. Kinase-Glo luciferase, ATP luminescence, 8 min. Potency, µM (titrated, usually from 38.3 µM), without a hit: at the highest dose activity change, negative = inhibition, usual class: inhibitors. 200,000 compounds, 0.28% hits. AID 1379; note: % is set by controls: 0 for no effect and ±100 for the full control effect; nearly all actives have a fitted effect of over 60% in size
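Substrate mix (final 50 mM imidazole pH 7.2, 50 mM KCl, 7 mM MgCl2, 10 uM ATP, 0.01% Tween 20, 0.05% BSA) plus pin-tool compound, then Kinase-Glo detection mix; 8 min ambient, luminescence read.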
FLuc counter: counter-screen for miR-21 project: firefly luciferase inhibitors or activators. Potency, µM (titrated, usually from 57.5 µM), inactives show top-dose activity change, negative = inhibition, hits mostly inhibitors. purified FLuc, Km substrates, luminescence inhibition. 360,000 compounds, 6.9% hits;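 note: plate controls were vehicle for no effect and reference inhibitor for full effect; nearly all actives have a fitted effect of over 55% in size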
Target sequence (P08659 whole entry, looked up): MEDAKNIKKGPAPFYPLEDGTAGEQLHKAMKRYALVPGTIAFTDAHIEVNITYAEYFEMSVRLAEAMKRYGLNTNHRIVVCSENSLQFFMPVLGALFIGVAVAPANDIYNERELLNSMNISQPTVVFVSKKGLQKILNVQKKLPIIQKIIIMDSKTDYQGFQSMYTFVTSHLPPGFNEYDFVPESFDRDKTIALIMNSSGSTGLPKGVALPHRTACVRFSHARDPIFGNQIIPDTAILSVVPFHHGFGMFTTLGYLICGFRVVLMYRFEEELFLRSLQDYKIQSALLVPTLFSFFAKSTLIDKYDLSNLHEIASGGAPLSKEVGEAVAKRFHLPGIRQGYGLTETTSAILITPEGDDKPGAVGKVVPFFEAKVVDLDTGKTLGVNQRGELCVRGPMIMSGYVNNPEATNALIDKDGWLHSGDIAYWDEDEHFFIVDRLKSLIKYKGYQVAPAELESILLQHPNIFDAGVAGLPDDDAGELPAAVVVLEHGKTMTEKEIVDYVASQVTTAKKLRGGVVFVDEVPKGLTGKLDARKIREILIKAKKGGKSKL
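Purified P. pyralis luciferase, 10 nM final, with Km-level 10 uM D-luciferin and 10 uM ATP in 50 mM Tris acetate pH 7.5, 10 mM Mg acetate, 0.01% Tween-20, 0.05% BSA; 6-point qHTS titration about 60 µM downward; luminescence read.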
ELG1 genotox: induces genotoxicity in HEK293T cells with luciferase-tagged ELG1. HEK293T ELG1-luciferase reporter, luminescence, 16 h. Potency, µM (doses to about 46 µM), for inactives: at the top dose activity change, positive = activation, actives largely listed as activators. 330,000 compounds, 1.3% hits. AID 504466; note: % of control where 0% means no effect; nearly all actives have a fitted effect of over 60% in size
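Genotoxicity was scored as increased ELG1-luciferase reporter signal, measured by ONE-Glo luminescence (30 min, room temperature). Compound or vehicle exposure of the HEK293T reporter cells lasted 16 hr at 37°C.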
* marks the source's active call; other numbers are inactive results; u = inconclusive; x = no result shown; [ ] = dose if it differs, or a comment. Calls come from the whole dose curve; as a rule, active = well fitted curve in the direction sought with a large enough effect; inconclusive = small, poorly fitted or top-dose-only effect, or another doubt; inactive = no such curve, though single readings can be large; an effect the other way counts as inactive or inconclusive. Potency is the fitted concentration of half-maximal effect.

SMILES | NPC1 promoter act | SMN2 splice up | Rab9 prom act | Luc counter | FLuc counter | ELG1 genotox
Cc1ccc(/C=C/C(=O)Nc2ccc([N+](=O)[O-])cc2)o1 | 23% | x | u | x | -27% | -2%
Cc1cc(C(=O)O/N=C(\N)c2ccncc2)ccc1[N+](=O)[O-] | u | x | 3.2µM* | x | 17µM* | u
CCOc1cccc(C2/C(=C(/O)c3ccc4c(c3)CC(C)O4)C(=O)C(=O)N2CCN2CCOCC2)c1 (stereo unspecified) | -2% | x | -4% | x | 1% | 1%
NS(=O)(=O)c1ccc2nc(NC(=O)c3ccc4c(c3)OCCO4)sc2c1 | -5% | x | 3% | x | -7% | 3%
COc1ccccc1NC(=O)COc1ccc2ccccc2c1 | 2% | x | 1% | x | 15µM* | 2%
O=C(N/N=C/c1cccc(OC2CSC2)c1)c1ccccc1O | 10% | 9% | 11% | -3% | 6.7µM* | 2%
COc1cccc([C@@H]2Oc3ccc(OC)cc3C[C@H]2OC(=O)NCc2ccco2)c1 | x | 5% | x | 0% | x | x
CCOc1ccccc1/C=C/C(=O)c1ccc(Cl)cc1 | 17% | -58% | 11% | 5% | u | 10%
Cc1ccc(CN(Cc2ccco2)C(=O)COc2ccc(Cl)cc2)o1 | x | -6% | x | x | -19% | x
O=C(O)c1cccc(NC(=S)NC(=O)c2ccc3ccccc3c2)c1 | u | x | u | x | 1.3µM* | u
Cc1cccc(CNC(=O)Cc2csc3ccccc23)c1 | x | -3% | x | x | u | x
CCCC(NC(=O)CCc1c(C)c2cc3c4c(oc3c(C)c2oc1=O)CCCC4)C(=O)O (stereo unspecified) | 1% | x | 2% | x | u | 0%
CSC(=S)N/N=C/c1ccc(N(C)C)cc1 | 11% | 28% | 23% | 1% | 2.7µM* | u
c1ccc(-n2ncc3c(NCc4cccnc4)ncnc32)cc1 | u | 38% | u | -1% | 17µM* | u
Cc1c(NC(=O)c2ccc(Cl)cc2)cc(C(C)C)c(O)c1S(=O)(=O)c1ccccc1 | x | 16µM* | x | x | u | x
Cc1noc(NS(=O)(=O)c2ccc(NC(=O)/C=C/c3ccc(Br)cc3)cc2)c1C | -7% | x | 3% | x | u | 6%
COc1ccc(CN=C(Nc2ccccc2)SC2CC(=O)NC2=O)cc1 (stereo unspecified) | u | x | u | -3% | 6.7µM* | u
CCC(=O)N1CCN(c2ccc(NC(=O)c3ccc4c(c3)OCCO4)cc2)CC1 | 1% | 2% | 22% | -3% | -2% | u
O=c1oc2ccc(Br)cc2cc1-c1nc2ccccc2o1 | -3% | -1% | -5% | -7% | 2% | 1%
CCCCCCCCCCCCCCCCCC(=O)OC(CC(=O)O)C[N+](C)(C)C (stereo unspecified) | 2%[46.1 µM] | -12% | -9%[46.1 µM] | -1% | x | x
COc1cc2c(cc1OC)C(c1ccc(-c3ccccc3Cl)o1)=NCC2 | 17% | -38% | -2% | -23% | 2.1µM* | 11%
COc1cccc(NC(=O)/C(C#N)=C/c2c(C)n(Cc3ccccc3)c3ccccc23)c1 | x | -52% | x | x | -18% | x
Cc1ccc(Cl)cc1NC(=O)c1cc(-c2ccc3c(c2)OCCO3)on1 | x | x | x | x | 1.3µM* | x
CCC(=O)Oc1ccc(/C=C(\C#N)c2nc3ccccc3[nH]2)cc1OC | x | u | x | x | 2.7µM* | x
O=C(Nc1nccs1)c1ccc(-c2ccc(Cl)cc2Cl)o1 | 3.5µM* | 14µM* | 3.2µM* | -5% | 0.85µM* | u
SMILES | NPC1 promoter act | SMN2 splice up | Rab9 prom act | Luc counter | FLuc counter | ELG1 genotox
O=C(NC(=S)Nc1ccccn1)c1ccccc1 | 0.32µM* | x | 0.13µM* | x | 7.6µM* | 1.6µM*
COc1ccc(NC(=O)C2CCCN(c3ncccn3)C2)cc1 (stereo unspecified) | u | x | 2.8µM* | x | 17µM* | u
COc1ccc(-c2cn3cc(C(=O)NN)ccc3n2)cc1 | u | x | 0.32µM* | -7% | 7.6µM* | u
COc1ccc2[nH]c(C(=O)c3ccccc3)cc2c1 | x | x | x | -2% | x | x
CCCn1nc(NC(=O)c2cccs2)c2cc3cc(C)ccc3nc21 | 6% | x | -1% | x | 6.7µM* | -3%
COc1cccc(-c2cc(C(=O)NCC3CCCO3)c3ccccc3n2)c1 (stereo unspecified) | -2% | -6% | -2% | -1% | 27µM* | -2%
Cc1ccsc1/C=N/Nc1ccc(F)cc1F | u | x | 2.2µM* | x | 12µM* | u
CC(=O)N(C)c1ccc(N=NC2C(=O)N(C(N)=S)N=C2C)cc1 (stereo unspecified) | 0.5µM* | x | -52% | x | 3µM* | u
CC1CCN(c2nc(-c3ccc(C(C)(C)C)cc3)nc3ccccc23)CC1 | x | -1% | x | x | 5.4µM* | x
Cc1ccc(C)c(N2CCN(c3c(CN4CCCC4)c(=O)oc4ccccc34)CC2)c1 | x | 9% | x | x | -1% | x
Cc1ccc(C)c(NC(=O)CCc2nc3cccnc3n2Cc2cccs2)c1 | x | -9% | x | x | -7% | x
COc1ccccc1-c1nc(COc2ccc(Cl)cc2Cl)no1 | 3.5µM* | x | 4µM* | x | 8.5µM* | u
COc1ccc(CNc2nc(-c3ccco3)nn2C(=O)CC(C)C)cc1 | x | 13µM* | x | x | x | x
C=CCc1ccc(OCCOc2cccc3ccc(C)nc23)c(OC)c1 | -2% | 7% | 3% | -3% | 11µM* | -6%
CC(C)c1ccc(NC(=O)C(=O)C2C(=O)Nc3ccccc32)cc1 (stereo unspecified) | 7% | 11% | 21% | -1% | u | 5%
Cc1ccc(C(=O)N/N=C\c2cccc(OC(=O)c3cccc(F)c3)c2)cn1 | 4% | x | -1% | x | 8.5µM* | 18%
CCOC(=O)C(Cc1c[nH]c2ccccc12)NC(=O)c1ccccc1Br (stereo unspecified) | 26% | x | 24% | x | 0.67µM* | u
CCn1cnc2cc(NCc3nc4ccccc4n3Cc3ccccc3)ccc21 | 3.5µM* | u | 2.8µM* | -10% | 5.4µM* | u
CCOc1ccc(/C=C2/SC(=O)NC2=S)cc1 | 25% | u | u | 1% | 17µM* | 7%
COc1ccc(NC(=O)c2ccc(C(=O)Nc3ccc(OC)cc3OC)cc2)c(OC)c1 | -2% | -13% | -1% | 0% | -3% | u
Cc1ccc(Cn2c(CNS(=O)(=O)c3ccc(C(C)(C)C)cc3)nc3cccnc32)cc1 | x | x | x | x | -8% | x
O=C1C(Cl)=C(NC2CCc3ccccc32)C(=O)c2ncccc21 (stereo unspecified) | x | -104% | x | -5% | x | x
O=C(N/N=C/c1ccccc1)c1ccco1 | u | x | 3.2µM* | x | 13µM* | u
O=S(=O)(c1ccccc1)c1nnn2c1nc(NCc1ccccc1)c1cc(Cl)ccc12 | x | 6% | x | x | 2% | x
CCC(=O)OC1=C(C(C)=O)N(Cc2ccccc2)S(=O)(=O)c2ccccc21 | x | x | x | x | 4% | x
